# Data as given in ChEMBL document CHEMBL2218924, “A broad activity screen in support of a chemogenomic map for kinase signalling research and drug discovery” (Biochem J, 2013).
# Columns and labels:
# [1] = target: T1, Serine/threonine-protein kinase Sgk3 (Homo sapiens) (UniProt Q96BR1); settings: at 1 µM
# T1 sequence (whole entry): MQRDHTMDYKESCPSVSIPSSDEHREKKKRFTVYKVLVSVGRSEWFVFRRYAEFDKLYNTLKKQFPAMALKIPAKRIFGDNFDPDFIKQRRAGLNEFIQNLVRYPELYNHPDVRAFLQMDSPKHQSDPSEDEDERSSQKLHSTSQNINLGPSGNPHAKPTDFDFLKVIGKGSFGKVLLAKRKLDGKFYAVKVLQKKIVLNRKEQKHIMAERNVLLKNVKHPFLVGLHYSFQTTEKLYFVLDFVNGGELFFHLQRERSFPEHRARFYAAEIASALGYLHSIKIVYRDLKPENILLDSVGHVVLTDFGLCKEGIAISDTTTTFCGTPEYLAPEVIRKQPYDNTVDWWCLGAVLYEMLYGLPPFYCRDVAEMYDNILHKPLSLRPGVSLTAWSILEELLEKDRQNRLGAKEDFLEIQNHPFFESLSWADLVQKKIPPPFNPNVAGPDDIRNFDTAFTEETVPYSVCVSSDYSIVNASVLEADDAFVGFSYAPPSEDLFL
# [2] = target: T2, Serine/threonine-protein kinase Sgk2 (Homo sapiens) (UniProt Q9HBY8); settings: at 1 µM
# T2 sequence (whole entry): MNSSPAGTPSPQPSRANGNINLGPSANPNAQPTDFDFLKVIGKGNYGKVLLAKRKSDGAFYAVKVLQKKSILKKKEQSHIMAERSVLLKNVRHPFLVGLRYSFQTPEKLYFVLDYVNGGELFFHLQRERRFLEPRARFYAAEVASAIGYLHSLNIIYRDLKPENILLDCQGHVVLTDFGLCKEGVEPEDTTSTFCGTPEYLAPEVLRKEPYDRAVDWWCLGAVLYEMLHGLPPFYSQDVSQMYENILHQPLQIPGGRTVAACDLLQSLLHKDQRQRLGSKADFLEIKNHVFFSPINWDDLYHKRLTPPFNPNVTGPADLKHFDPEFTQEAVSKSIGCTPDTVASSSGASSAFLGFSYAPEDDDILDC
# [3] = target: T2, Serine/threonine-protein kinase Sgk2 (Homo sapiens); settings: at 10 µM
# [4] = target: T1, Serine/threonine-protein kinase Sgk3 (Homo sapiens); settings: at 10 µM
# [5] = target: Serine/threonine-protein kinase SIK1 (Homo sapiens) (UniProt P57059); settings: at 1 µM
# Sequence of Serine/threonine-protein kinase SIK1 (Homo sapiens) (P57059 whole entry): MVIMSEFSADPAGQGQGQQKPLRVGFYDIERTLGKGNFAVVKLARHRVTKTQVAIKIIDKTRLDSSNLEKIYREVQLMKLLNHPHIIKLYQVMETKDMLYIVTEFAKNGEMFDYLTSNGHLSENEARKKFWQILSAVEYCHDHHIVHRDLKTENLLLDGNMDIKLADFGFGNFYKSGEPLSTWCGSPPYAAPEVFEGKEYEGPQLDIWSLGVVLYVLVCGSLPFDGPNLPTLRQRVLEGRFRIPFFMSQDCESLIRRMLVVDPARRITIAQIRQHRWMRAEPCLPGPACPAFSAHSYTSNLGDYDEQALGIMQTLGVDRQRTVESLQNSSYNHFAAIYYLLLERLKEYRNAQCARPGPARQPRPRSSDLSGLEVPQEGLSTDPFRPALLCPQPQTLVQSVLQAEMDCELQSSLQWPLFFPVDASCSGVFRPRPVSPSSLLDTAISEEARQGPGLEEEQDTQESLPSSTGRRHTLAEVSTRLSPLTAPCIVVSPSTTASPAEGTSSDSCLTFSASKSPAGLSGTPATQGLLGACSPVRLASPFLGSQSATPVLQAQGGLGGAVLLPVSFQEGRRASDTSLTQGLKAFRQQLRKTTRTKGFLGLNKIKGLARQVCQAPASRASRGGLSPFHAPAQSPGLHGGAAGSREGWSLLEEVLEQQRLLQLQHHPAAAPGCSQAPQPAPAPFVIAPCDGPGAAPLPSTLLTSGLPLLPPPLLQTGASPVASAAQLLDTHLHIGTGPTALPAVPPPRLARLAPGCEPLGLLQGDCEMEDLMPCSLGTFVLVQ
# [6] = target: Serine/threonine-protein kinase SIK1 (Homo sapiens) (UniProt P57059); settings: at 10 µM
# [7] = target: SRSF protein kinase 1 (Homo sapiens) (UniProt Q96SB4); settings: at 1 µM
# Sequence of SRSF protein kinase 1 (Homo sapiens) (Q96SB4 whole entry): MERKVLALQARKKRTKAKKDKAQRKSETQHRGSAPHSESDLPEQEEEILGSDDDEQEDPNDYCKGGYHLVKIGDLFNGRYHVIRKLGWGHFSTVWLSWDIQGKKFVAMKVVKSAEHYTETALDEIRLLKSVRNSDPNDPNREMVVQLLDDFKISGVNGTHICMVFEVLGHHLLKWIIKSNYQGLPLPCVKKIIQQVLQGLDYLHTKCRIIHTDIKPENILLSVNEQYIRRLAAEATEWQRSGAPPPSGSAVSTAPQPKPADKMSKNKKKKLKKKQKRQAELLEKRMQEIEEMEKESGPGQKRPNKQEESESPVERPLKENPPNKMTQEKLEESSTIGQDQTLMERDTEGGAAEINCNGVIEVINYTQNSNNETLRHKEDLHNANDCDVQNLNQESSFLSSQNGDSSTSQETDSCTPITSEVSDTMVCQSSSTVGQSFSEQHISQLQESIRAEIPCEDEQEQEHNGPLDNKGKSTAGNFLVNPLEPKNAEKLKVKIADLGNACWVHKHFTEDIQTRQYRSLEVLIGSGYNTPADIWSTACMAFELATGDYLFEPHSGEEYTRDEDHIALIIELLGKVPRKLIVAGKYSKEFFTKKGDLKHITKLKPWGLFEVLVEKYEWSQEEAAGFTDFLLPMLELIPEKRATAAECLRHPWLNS
# [8] = target: SRSF protein kinase 1 (Homo sapiens) (UniProt Q96SB4); settings: at 10 µM
# [9] = target: SRSF protein kinase 2 (Homo sapiens) (UniProt P78362); settings: at 1 µM
# Sequence of SRSF protein kinase 2 (Homo sapiens) (P78362 whole entry, looked up): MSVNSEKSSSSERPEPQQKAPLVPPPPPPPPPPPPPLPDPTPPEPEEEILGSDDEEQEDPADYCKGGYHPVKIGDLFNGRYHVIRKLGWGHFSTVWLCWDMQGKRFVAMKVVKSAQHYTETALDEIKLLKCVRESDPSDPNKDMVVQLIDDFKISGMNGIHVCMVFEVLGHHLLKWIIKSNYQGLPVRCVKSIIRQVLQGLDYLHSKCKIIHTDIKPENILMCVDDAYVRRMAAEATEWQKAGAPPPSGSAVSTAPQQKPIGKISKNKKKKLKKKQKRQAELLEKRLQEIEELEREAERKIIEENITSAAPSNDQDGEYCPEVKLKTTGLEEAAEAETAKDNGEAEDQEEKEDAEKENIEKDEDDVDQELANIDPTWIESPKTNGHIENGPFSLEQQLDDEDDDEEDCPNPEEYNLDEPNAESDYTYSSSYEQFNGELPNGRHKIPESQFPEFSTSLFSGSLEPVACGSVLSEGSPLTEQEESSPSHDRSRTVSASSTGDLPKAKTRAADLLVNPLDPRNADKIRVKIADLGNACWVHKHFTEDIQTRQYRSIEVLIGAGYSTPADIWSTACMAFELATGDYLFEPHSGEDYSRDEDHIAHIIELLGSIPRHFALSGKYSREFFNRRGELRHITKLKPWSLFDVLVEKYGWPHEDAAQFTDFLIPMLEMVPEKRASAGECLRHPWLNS
# [10] = target: SRSF protein kinase 2 (Homo sapiens) (UniProt P78362); settings: at 10 µM
# [11] = target: Serine/threonine-protein kinase 33 (Homo sapiens) (UniProt Q9BYT3); settings: at 1 µM
# Sequence of Serine/threonine-protein kinase 33 (Homo sapiens) (Q9BYT3 whole entry, looked up): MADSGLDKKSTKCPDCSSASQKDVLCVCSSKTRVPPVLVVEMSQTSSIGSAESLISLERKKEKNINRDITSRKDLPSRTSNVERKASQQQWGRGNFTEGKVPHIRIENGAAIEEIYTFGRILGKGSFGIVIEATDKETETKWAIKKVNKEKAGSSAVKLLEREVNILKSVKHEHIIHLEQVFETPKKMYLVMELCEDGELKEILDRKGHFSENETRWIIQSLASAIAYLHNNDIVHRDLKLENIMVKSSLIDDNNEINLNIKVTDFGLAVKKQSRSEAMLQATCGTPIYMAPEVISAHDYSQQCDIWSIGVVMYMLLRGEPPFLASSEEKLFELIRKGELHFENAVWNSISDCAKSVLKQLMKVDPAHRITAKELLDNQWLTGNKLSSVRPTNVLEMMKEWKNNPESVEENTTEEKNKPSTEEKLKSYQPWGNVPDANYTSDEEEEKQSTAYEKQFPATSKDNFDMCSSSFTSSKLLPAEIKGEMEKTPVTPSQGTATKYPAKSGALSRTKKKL
# [12] = target: Serine/threonine-protein kinase 33 (Homo sapiens) (UniProt Q9BYT3); settings: at 10 µM
# [13] = target: Serine/threonine-protein kinase PLK2 (Homo sapiens) (UniProt Q9NYY3); settings: at 1 µM
# Sequence of Serine/threonine-protein kinase PLK2 (Homo sapiens) (Q9NYY3 whole entry, looked up): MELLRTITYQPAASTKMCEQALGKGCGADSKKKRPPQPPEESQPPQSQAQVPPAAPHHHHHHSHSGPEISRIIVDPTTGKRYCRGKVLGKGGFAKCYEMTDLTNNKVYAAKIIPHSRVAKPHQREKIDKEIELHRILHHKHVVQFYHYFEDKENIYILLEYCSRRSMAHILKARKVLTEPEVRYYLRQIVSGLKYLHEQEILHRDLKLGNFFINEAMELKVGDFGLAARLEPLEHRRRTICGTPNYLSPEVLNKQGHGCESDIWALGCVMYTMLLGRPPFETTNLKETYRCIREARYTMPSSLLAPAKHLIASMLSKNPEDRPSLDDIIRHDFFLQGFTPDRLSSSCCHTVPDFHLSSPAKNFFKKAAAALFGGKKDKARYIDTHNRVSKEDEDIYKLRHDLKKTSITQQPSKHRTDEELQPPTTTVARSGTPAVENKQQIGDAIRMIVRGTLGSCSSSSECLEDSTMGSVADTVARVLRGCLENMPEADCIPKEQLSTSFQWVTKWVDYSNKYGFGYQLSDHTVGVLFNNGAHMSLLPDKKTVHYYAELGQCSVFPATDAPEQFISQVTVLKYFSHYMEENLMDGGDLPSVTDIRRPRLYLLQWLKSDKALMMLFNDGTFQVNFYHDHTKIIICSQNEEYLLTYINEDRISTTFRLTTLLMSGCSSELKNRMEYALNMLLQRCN
# [14] = target: Serine/threonine-protein kinase PLK2 (Homo sapiens) (UniProt Q9NYY3); settings: at 10 µM
# [15] = target: Tyrosine-protein kinase SYK (Homo sapiens) (UniProt P43405); settings: at 1 µM
# [16] = target: Tyrosine-protein kinase SYK (Homo sapiens) (UniProt P43405); settings: at 10 µM
# [17] = target: T3, Mitogen-activated protein kinase kinase kinase 7 (Homo sapiens) (UniProt O43318); settings: at 1 µM
# T3 sequence (whole entry): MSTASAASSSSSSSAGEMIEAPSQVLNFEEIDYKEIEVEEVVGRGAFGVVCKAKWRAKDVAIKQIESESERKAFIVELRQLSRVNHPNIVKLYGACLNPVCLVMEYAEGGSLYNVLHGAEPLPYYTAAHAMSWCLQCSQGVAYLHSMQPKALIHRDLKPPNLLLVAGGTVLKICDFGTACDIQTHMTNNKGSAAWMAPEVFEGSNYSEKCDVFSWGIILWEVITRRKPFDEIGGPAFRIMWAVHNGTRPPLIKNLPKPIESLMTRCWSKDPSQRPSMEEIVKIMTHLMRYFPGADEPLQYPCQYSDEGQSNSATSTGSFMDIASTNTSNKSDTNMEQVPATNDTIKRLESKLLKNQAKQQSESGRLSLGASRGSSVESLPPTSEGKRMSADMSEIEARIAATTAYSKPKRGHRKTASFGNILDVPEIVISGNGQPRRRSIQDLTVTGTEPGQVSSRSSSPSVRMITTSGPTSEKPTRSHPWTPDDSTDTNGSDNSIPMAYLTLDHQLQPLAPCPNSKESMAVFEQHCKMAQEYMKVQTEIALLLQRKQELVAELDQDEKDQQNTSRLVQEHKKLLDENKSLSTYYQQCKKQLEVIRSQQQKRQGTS
# [18] = target: T3, Mitogen-activated protein kinase kinase kinase 7 (Homo sapiens); settings: at 10 µM
# [19] = target: T4, Serine/threonine-protein kinase TAO1 (Homo sapiens) (UniProt Q7L7X3); settings: at 1 µM
# T4 sequence (whole entry): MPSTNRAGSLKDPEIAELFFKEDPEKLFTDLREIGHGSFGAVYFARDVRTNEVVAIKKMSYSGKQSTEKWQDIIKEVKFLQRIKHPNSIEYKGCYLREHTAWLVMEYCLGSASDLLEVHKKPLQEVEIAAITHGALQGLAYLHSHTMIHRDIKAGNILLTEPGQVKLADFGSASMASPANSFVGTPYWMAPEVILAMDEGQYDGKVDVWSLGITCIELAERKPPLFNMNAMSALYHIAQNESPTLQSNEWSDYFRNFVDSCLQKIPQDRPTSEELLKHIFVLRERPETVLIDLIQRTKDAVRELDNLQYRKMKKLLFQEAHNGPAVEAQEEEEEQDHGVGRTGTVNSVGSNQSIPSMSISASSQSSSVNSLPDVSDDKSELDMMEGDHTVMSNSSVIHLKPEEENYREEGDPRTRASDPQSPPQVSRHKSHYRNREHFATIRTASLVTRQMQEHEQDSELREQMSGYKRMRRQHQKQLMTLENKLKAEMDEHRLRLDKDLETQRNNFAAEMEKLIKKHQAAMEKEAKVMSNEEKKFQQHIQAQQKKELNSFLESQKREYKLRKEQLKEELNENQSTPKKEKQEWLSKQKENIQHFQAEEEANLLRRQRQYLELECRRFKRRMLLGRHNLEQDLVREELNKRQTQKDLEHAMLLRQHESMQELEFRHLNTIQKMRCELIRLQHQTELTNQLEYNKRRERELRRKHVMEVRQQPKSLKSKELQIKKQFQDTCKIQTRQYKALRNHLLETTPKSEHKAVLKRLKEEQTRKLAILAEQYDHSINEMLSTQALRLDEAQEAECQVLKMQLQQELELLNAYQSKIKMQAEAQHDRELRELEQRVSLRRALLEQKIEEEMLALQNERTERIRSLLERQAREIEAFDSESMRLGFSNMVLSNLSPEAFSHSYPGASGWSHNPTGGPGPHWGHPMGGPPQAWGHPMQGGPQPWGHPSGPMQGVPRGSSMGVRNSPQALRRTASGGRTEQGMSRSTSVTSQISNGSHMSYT
# [20] = target: T4, Serine/threonine-protein kinase TAO1 (Homo sapiens); settings: at 10 µM
structure (smiles),measurement,setting,value
COc1ccc(CNc2nc(N(CCO)CCO)nc3c2ncn3C(C)C)cc1,residual activity,[1],114%
O=C1NC(=O)c2c1c1c3ccccc3[nH]c1n1cncc21,residual activity,[1],87%
COc1ccc(S(=O)(=O)N(CCO)c2ccccc2CN(C)C/C=C/c2ccc(Cl)cc2)cc1,residual activity,[1],98%
COc1ccc2c(c1)c(C1=C(c3c[nH]c4ccccc34)C(=O)NC1=O)cn2CCCN(C)C,residual activity,[1],96%
O=[N+]([O-])/C=C/c1ccc2c(c1)OCO2,residual activity,[2],89%
same,residual activity,[3],66%
same,residual activity,[1],110%
same,residual activity,[4],87%
same,residual activity,[5],100%
same,residual activity,[6],112%
same,residual activity,[7],111%
same,residual activity,[8],99%
same,residual activity,[9],97%
same,residual activity,[10],98%
same,residual activity,[11],93%
same,residual activity,[12],89%
same,residual activity,[13],102%
same,residual activity,[14],102%
same,residual activity,[15],123%
same,residual activity,[16],82%
same,residual activity,[17],92%
same,residual activity,[18],90%
same,residual activity,[19],101%
same,residual activity,[20],98%
COc1ccc(OC)c2c(=S)c3ccccc3[nH]c12,residual activity,[1],112%
Cn1nc2c3c(cccc31)C(=O)c1ccccc1-2,residual activity,[1],79%
Cn1cnc2cc3c(Nc4cccc(Br)c4)ncnc3cc21,residual activity,[1],107%
Cc1cc(Nc2nc(-c3ccccc3)nc3ccccc23)n[nH]1,residual activity,[1],107%
Nc1n[nH]c2nnc(-c3c(-c4ccccc4)nn4ccccc34)cc12,residual activity,[1],106%
Oc1ccc(Nc2nc(-c3ccc(Cl)cc3)cs2)cc1,residual activity,[1],112%
C[C@@H](N)[C@H]1CC[C@H](C(=O)Nc2ccncc2)CC1,residual activity,[1],101%
O=C(c1ccccc1)c1ccc(N2CCOCC2)cc1O,residual activity,[1],97%
CCCCc1c(-c2ccc(O)cc2)[nH]c2nccnc12,residual activity,[1],98%
CC(C)(C)c1cc(C=C(C#N)C#N)cc(Br)c1O,residual activity,[2],98%
same,residual activity,[3],70%
same,residual activity,[5],103%
same,residual activity,[6],139%
same,residual activity,[7],114%
same,residual activity,[9],105%
same,residual activity,[10],81%
same,residual activity,[11],110%
same,residual activity,[12],108%
same,residual activity,[14],67%
same,residual activity,[15],128%
same,residual activity,[17],104%
same,residual activity,[18],103%
same,residual activity,[19],112%
same,residual activity,[20],70%
O=C(O)c1ccc2c3c1cccc3c(=O)n1c3ccccc3nc21,residual activity,[1],105%
COC(=O)[C@@]1(O)C[C@H]2O[C@]1(C)n1c3ccccc3c3c4c(c5c6ccccc6n2c5c31)C(=O)NC4,residual activity,[2],7%
same,residual activity,[3],1%
same,residual activity,[1],47%
same,residual activity,[4],13%
same,residual activity,[5],0%
same,residual activity,[6],0%
same,residual activity,[7],67%
same,residual activity,[8],14%
same,residual activity,[9],97%
same,residual activity,[10],52%
same,residual activity,[11],7%
same,residual activity,[12],0%
same,residual activity,[14],36%
same,residual activity,[15],1%
same,residual activity,[16],2%
same,residual activity,[17],-1%
same,residual activity,[18],-5%
same,residual activity,[19],5%
same,residual activity,[20],3%
Nc1ncnc2c1c(-c1ccc(Oc3ccccc3)cc1)cn2C1CCCC1,residual activity,[1],104%
O=C1Nc2ccc3ncsc3c2/C1=C/c1c[nH]cn1,residual activity,[2],12%
same,residual activity,[3],5%
same,residual activity,[1],73%
same,residual activity,[4],21%
same,residual activity,[5],49%
same,residual activity,[6],43%
same,residual activity,[7],102%
same,residual activity,[8],101%
same,residual activity,[9],104%
same,residual activity,[11],62%
same,residual activity,[12],25%
same,residual activity,[13],49%
same,residual activity,[14],17%
same,residual activity,[15],101%
same,residual activity,[16],53%
same,residual activity,[17],16%
same,residual activity,[18],1%
same,residual activity,[19],11%
same,residual activity,[20],0%
C[S+]([O-])c1ccc(-c2nc(-c3ccc(F)cc3)c(-c3ccncc3)[nH]2)cc1 (stereo not drawn),residual activity,[2],114%
same,residual activity,[3],81%
same,residual activity,[1],120%
same,residual activity,[4],101%
same,residual activity,[5],132%
same,residual activity,[6],93%
same,residual activity,[7],112%
same,residual activity,[8],109%
same,residual activity,[9],112%
same,residual activity,[11],106%
same,residual activity,[12],109%
same,residual activity,[13],116%
same,residual activity,[14],103%
same,residual activity,[15],112%
same,residual activity,[16],101%
same,residual activity,[17],106%
same,residual activity,[18],101%
same,residual activity,[19],100%
same,residual activity,[20],77%
O=c1[nH]c2ccccc2n1C1CCN(Cc2ccc(-c3nc4cc5[nH]cnc5cc4nc3-c3ccccc3)cc2)CC1,residual activity,[2],100%
same,residual activity,[3],74%
same,residual activity,[1],94%
same,residual activity,[4],81%
same,residual activity,[5],115%
same,residual activity,[6],44%
same,residual activity,[7],80%
same,residual activity,[8],97%
same,residual activity,[9],99%
same,residual activity,[10],80%
same,residual activity,[11],100%
same,residual activity,[12],95%
same,residual activity,[13],91%
same,residual activity,[14],92%
same,residual activity,[15],125%
same,residual activity,[16],76%
same,residual activity,[17],97%
same,residual activity,[18],96%
same,residual activity,[19],102%
same,residual activity,[20],65%
O=C1NC(=O)c2c1c1c3ccccc3n3c1c1c2c2ccccc2n1C1CCC3O1,residual activity,[2],77%
same,residual activity,[3],61%
same,residual activity,[1],98%
same,residual activity,[4],80%
same,residual activity,[5],123%
same,residual activity,[6],74%
same,residual activity,[7],92%
same,residual activity,[8],83%
same,residual activity,[15],90%
same,residual activity,[16],80%
same,residual activity,[17],88%
same,residual activity,[18],89%
same,residual activity,[19],75%
same,residual activity,[20],69%
O=c1cc(N2CCOCC2)oc2c1ccc1ccccc12,residual activity,[1],97%
c1cc(-c2cnn3cc(-c4ccc(OCCN5CCCCC5)cc4)cnc23)ccn1,residual activity,[2],81%
same,residual activity,[3],48%
same,residual activity,[4],78%
same,residual activity,[5],43%
same,residual activity,[6],9%
same,residual activity,[13],82%
same,residual activity,[14],85%
same,residual activity,[16],59%
same,residual activity,[17],57%
same,residual activity,[18],13%
CC(C)(C)n1nc(Cc2cccc3ccccc23)c2c(N)ncnc21,residual activity,[1],106%
